Measurements: PubChem BioAssay (Tox21)
Inconclusive results are not listed. Calls of active or inactive are those of the source. Calls follow the shape of the full dose curve.

Test: qHTS assay for small molecule agonists of the p53 signaling pathway - cell viability (AID 651633);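 also: p53RE-bla HCT reporter cells with a stable beta-lactamase p53 reporter; nearly all actives have a fitted effect of over 30% in size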
Settings: p53RE-bla HCT-116 viability, ATP luminescence, 16 h; series mostly up to 83.3 µM; activity change, negative = cytotoxicity: at the top concentration
Description: National Center for Advancing Translational Sciences [NCATS]
NIH Chemical Genomics Center [NCGC]
U.S. Environmental Protection Agency [EPA]
National Institutes of Environmental Health Sciences [NIEHS]
National Toxicology Program [NTP]
U.S. Food and Drug Administration [FDA]
p53, a tumor suppressor protein, is activated following cellular insult, including DNA damage and other cellular stresses. The activation of p53 regulates cell fate by inducing DNA repair, cell cycle arrest, apoptosis, or cellular senescence. The activation of p53, therefore, is a good indicator of DNA damage and other cellular stresses. […] The activation of the reporter gene under culture conditions can be detected by fluorescence intensity. This cell line was used to screen the Tox21 compound library in a 1536-well plate format and to identify agonists that activate the p53 signaling pathway.
Tox21 Assay Protocol Summary:
The p53RE-bla cells were dispensed at 4,000 cells/5 ul/well in 1536-well black wall/clear bottom plates using a Multidrop dispenser. After the assay plates were incubated at a 37 C/5% CO2 incubator for 5 hours, 23 nL of compounds dissolved in DMSO, positive controls or DMSO only was transferred to the assay plate by a pin tool. The plates were incubated at 37 C for 16 hours. After 1 uL of LiveBLAzerTM B/G FRET substrate was added using a Flying Reagent Dispenser, the plates were incubated at room temperature for 2 hours, and fluorescence intensity was measured by an Envision plate reader.
For cell viability readout that measures cytotoxicity, 4 ul/well of CellTiter-Glo reagent was added into the assay plates using a Flying Reagent Dispenser. After 30 min incubation at room temperature, the luminescence intensity in the plates was measured using a ViewLux plate reader.
% is scaled to controls: 0 for no effect and ±100 for the full control effect.

Row | Compound | activity change, negative = cytotoxicity | Potency
1 | C1C2OC2C2C1C1CC2C2OC12 (stereo not given) | 16.7% [at 95.3 µM] (inactive) | 
2 | CCCCCCC(=O)OCC | 8.77% (inactive) | 
3 | Cc1ccc(N)cc1[N+](=O)[O-] | 9.44% [at 95.3 µM] (inactive) | 
4 | CCCOCC(C)OCC(C)O (stereo not given) | -23.1% [at 95.3 µM] (inactive) | 
5 | Cc1c(C)n(CCN(C)C)c2ccc(C(=O)OCCN(C)C)cc12 | 14.9% (inactive) | 
6 | C#CC(O)CCCCC (stereo not given) | -12.6% [at 95.3 µM] (inactive) | 
7 | C/C=C1\C(=O)C[C@H]2[C@@H]3CCC4=CC(=O)CC[C@]4(C)[C@H]3CC[C@]12C | -25% (inactive) | 
8 | O=S(=O)(c1cccc2cnccc12)N1CCCNCC1 | -14.1% (inactive) | 
9 | Nc1[nH]c(=O)ncc1F | -13% [at 39.1 µM] (inactive) | 
10 | CC(C)N1C(=O)c2ccccc2C1=O | 10.4% (inactive) | 
11 | Cn1ccc2cc3c(cc21)CCN3C(=O)Nc1cccnc1 | 12.7% (inactive) | 
12 | C#CC(C)(O)CC(C)C (stereo not given) | 15.1% (inactive) | 
13 | FC(F)(F)C(F)(F)C(F)(F)C(F)(F)C(F)(F)C(F)(F)C(F)(F)C(F)(F)C(F)(F)C(F)(F)F | -19.5% [at 8.08 µM] (inactive) | 
14 | COc1cc(C(=O)N2CCOCC2)cc(OC)c1OC |  | inactive
15 | O=S(=O)(O)c1ccccc1O | 13.8% (inactive) | 
16 | C=CCOc1nc(OCC=C)nc(OCC=C)n1 | 8.69% (inactive) | 
17 | Cc1onc(-c2ccccc2)c1-c1ccc(S(N)(=O)=O)cc1 | -16.5% (inactive) | 
18 | CC(=O)c1ccc(C)cc1 | 11.2% (inactive) | 
19 | C=C(C)C(=O)OCCC(C)OC(=O)C(=C)C (stereo not given) | -1.39% (inactive) | 
20 | COc1cc(CCC(C)=O)ccc1O | -16.8% (inactive) | 

Row | Compound | activity change, negative = cytotoxicity | Potency
21 | C=C(C)C(=O)NCCC[N+](C)(C)C | 18.7% (inactive) | 
22 | Cc1cc(C)cc(OCC2CNC(=O)O2)c1 (stereo not given) | 21.4% (inactive) | 
23 | OCCCCCCO | 3.47% [at 95.3 µM] (inactive) | 
24 | Oc1ccc2c(c1)OC[C@@H](N1CCC(O)(c3ccc(F)cc3)CC1)[C@H]2O | 8.73% (inactive) | 
25 | NCCNC(=O)c1ccc(Cl)cn1 | 9.88% (inactive) | 
26 | O=[N+]([O-])c1ccc(Oc2ccc([N+](=O)[O-])cc2)cc1 | -3.58% [at 95.3 µM] (inactive) | 
27 | O=C(O)c1ccc[n+]([O-])c1 | -14% (inactive) | 
28 | c1ccc(SCCSc2ccccc2)cc1 | -7.79% (inactive) | 
29 | NC(=O)Nc1nc2ccccc2[nH]1 | 16.6% (inactive) | 
30 | CC(C)(C)OC(=O)N1C[C@@H](F)C[C@H]1C(=O)O | 16.6% [at 95.3 µM] (inactive) | 
31 | C=CC(=O)N1CCOCC1 | 18.6% (inactive) | 
32 | NS(=O)(=O)c1cc(C2(O)NC(=O)c3ccccc32)ccc1Cl (stereo not given) | 16.7% [at 39.1 µM] (inactive) | 
33 | CO |  | inactive
34 | O=C1OC(=O)c2cc([N+](=O)[O-])ccc21 | 17.9% (inactive) | 
35 | CC(C)=CC(=O)O | -6.76% (inactive) | 
36 | CCCCCCCCCCCl | -9.76% [at 95.3 µM] (inactive) | 
37 | CC(C)CCCC(C)CCCC(C)CCCCC(C)CCCC(C)CCCC(C)C (stereo not given) | 15.2% (inactive) | 
38 | NS(=O)(=O)c1cc2c(cc1Cl)NC(CSCc1ccccc1)=NS2(=O)=O | 17.6% [at 39.1 µM] (inactive) | 
39 | CC(C)(O)Cc1ccccc1 | 20.8% (inactive) | 
40 | CC(C)=CCC/C(C)=C/C(=O)O | -9.74% (inactive) | 
